Test results taken from PubChem BioAssay (NCI).
This is part of a sample that, as a whole, favours compounds with a hit. Of some 83,000 tested, about 20% had one in any assay.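 Step 1: grow cells in 96-well plates. Step 2: add test compound at a single concentration. Step 3: incubate 48 h. Step 4: record percent growth.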 Values without a mark were called inactive. Calls of active or inactive are those of the source. The calls were made as follows: active = growth percent below 10; inactive = the rest.

Experiments:
Experiment in all cases: NCI-60 one-dose screen, 48 h (100 = growth as untreated, 0 = no growth, -100 = all killed)
Settings in all cases: 10 µM unless noted
HCT-15 colon = tested on: HCT-15 colon
HT29 colon = tested on: HT29 colon
SNB-75 CNS = tested on: SNB-75 CNS
SNB-19 CNS = tested on: SNB-19 CNS
U251 CNS = tested on: U251 CNS
PC-3 prostate = tested on: PC-3 prostate
SK-MEL-5 melanoma = tested on: SK-MEL-5 melanoma
UACC-62 melanoma = tested on: UACC-62 melanoma
LOX IMVI melanoma = tested on: LOX IMVI melanoma
SK-MEL-28 melanoma = tested on: SK-MEL-28 melanoma
SK-MEL-2 melanoma = tested on: SK-MEL-2 melanoma
EKVX NSCLC = tested on: EKVX NSCLC
SN12C renal = tested on: SN12C renal
UO-31 renal = tested on: UO-31 renal
TK-10 renal = tested on: TK-10 renal
ACHN renal = tested on: ACHN renal
CAKI-1 renal = tested on: CAKI-1 renal
A498 renal = tested on: A498 renal
CCRF-CEM leukemia = tested on: CCRF-CEM leukemia
MOLT-4 leukemia = tested on: MOLT-4 leukemia

Structure (SMILES) | growth (HCT-15 colon) [%] | growth (HT29 colon) | growth (SNB-75 CNS) | growth (SNB-19 CNS) [%] | growth (U251 CNS) [%] | growth (PC-3 prostate) | growth (SK-MEL-5 melanoma) | growth (UACC-62 melanoma) [%] | growth (LOX IMVI melanoma) [%] | growth (SK-MEL-28 melanoma) [%] | growth (SK-MEL-2 melanoma) | growth (EKVX NSCLC) [%] | growth (SN12C renal) [%] | growth (UO-31 renal) [%] | growth (TK-10 renal) | growth (ACHN renal) [%] | growth (CAKI-1 renal) | growth (A498 renal) | growth (CCRF-CEM leukemia) | growth (MOLT-4 leukemia)
COc1cc2c(c(OC)c1OC)C(=O)CC(c1cccc(C(=O)Nc3ccc(Br)cc3)c1)O2 (stereo not given) | 57.9 | 75% | 51.1% | 80.2 | 83.4 | 5.38% (active) | 22.3% | 40.9 | 57.9 | 74.5 | 60.3% | 63.5 | 51.1 | 40.3 | 75.2% | 63.9 | 62% | 40.3% | 9.34% (active) | -0.848% (active)
O=C(O)CCCN1C(=O)CSC1=S | 94.3 | 108% | 85.6% | 102 | 108 | 95.3% | 101% | 96.2 | 94.7 | 105 | 104% | 103 | 94.9 | 87.9 | 131% | 108 | 104% | 105% | 99.6% | 98.4%
C#CCOC(=O)C(N)CSSCC(N)C(=O)O (stereo not given) | 108 | 102% | 76.1% | 103 | 105 | 91.6% | 105% | 98 | 98.7 | 96.4 | 89.2% | 102 | 105 | 83.5 | 100% | 91.7 | 90.7% | 116% | 99.4% | 102%
CN(Cc1ccccc1)c1nc(Cl)c(C2CC(c3ccc(Cl)cc3)=NN2c2cc(Cl)cc(Cl)c2)s1 (stereo not given) | 98.8 | 92.9% | 90.4% | 108 | 109 | 92.5% | 107% | 98.1 | 97.8 | 112 | 104% | 94.4 | 106 | 96.9 | 117% | 102 | 84.4% | 111% | 95.1% | 110%
O=C(c1ccccc1)[C@@H](c1ccccc1)[C@]1(O)C(=O)Nc2ccccc21 | 100 | 101% | 83.7% | 94.1 | 101 | 90.7% | 92.1% | 85.9 | 91.1 | 96.2 | 96.9% | 105 | 82.3 | 76.1 | 112% | 90.1 | 84.6% | 100% | 100% | 102%
Cc1[nH]c(C(=O)Nc2ccc(C(N)=O)cc2OC(C)C)c(Cl)c1Cl | 96.1 | 111% | 93.3% | 99 | 98.2 | 99.3% | 99.3% | 106 | 96.1 | 106 | 100% | 86.3 | 99.9 | 74.4 | 117% | 97.2 | 105% | 84.3% | 92.5% | 89.2%
N#CC1=C(N)Oc2c(ccc3ccccc23)C1c1cc2ccccc2n2nnnc12 (stereo not given) | 11.8 | 8.73% (active) | 8.82% (active) | 26.2 | 18.7 | 10.1% | 7.97% (active) | 25.4 | 24.5 | 39.3 | 12% | 52.1 | 27.3 | 25.9 | 37.3% | 22.7 | 31.6% | -2.46% (active) | -5.43% (active) | 10.6%
COC(=O)c1cc(-c2cc(OC)c(OC)c(OC)c2)[nH]c1N/N=C/c1c(Cl)cccc1Cl | 60 | 32.4% | 3.41% (active) | 28.5 | 14.1 | 12% | 58.7% | 34.8 | 19.2 | 30.1 | -21.2% (active) | 64.4 | 40.6 | 40.9 | -47.6% (active) | 10.1 | 7.04% (active) | -63.6% (active) | 35.6% | 33.2%
